ERG Ets-DNA blk: inhibitors of human ERG Ets domain-DNA interaction | Potency, µM (series often up to 76.9 µM), most hits filed as inhibitors | fluorescence polarization, His-ERG Ets domain / labelled DNA | 370,000 compounds, 0.028% hits | AID 624246; active = well fitted inhibition curve with a large enough effect in the polarisation, with a control signal flat; inconclusive = small, poorly fitted or top-dose-only effect, or effect the other way, or a change in a side signal; inactive = no such curve, though single readings can be large or run the other way; the % refers to the polarisation;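 note: polarization taken with two DNA probes labelled with fluorescein and Texas red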
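His-tagged ERG Ets domain (1 uM in the protein solution; 300mM KCl, 50mM Tris-HCl, 1mM EDTA, 1mM DTT, pH 7.5) received compound, then a probe mix of 5 nM fluorescein-DNA and 100nM Texas-615-DNA. Fluorescence polarization was read for both dyes.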
DRD3 agonist: D3 dopamine receptor (human) agonism | P35462 | D3R DiscoveRx beta-arrestin cells, luminescence, 90 min | max activation, % | 410,000 compounds, 0.58% hits; in the data active = max activation above about 30%
Target sequence (P35462 whole entry, looked up): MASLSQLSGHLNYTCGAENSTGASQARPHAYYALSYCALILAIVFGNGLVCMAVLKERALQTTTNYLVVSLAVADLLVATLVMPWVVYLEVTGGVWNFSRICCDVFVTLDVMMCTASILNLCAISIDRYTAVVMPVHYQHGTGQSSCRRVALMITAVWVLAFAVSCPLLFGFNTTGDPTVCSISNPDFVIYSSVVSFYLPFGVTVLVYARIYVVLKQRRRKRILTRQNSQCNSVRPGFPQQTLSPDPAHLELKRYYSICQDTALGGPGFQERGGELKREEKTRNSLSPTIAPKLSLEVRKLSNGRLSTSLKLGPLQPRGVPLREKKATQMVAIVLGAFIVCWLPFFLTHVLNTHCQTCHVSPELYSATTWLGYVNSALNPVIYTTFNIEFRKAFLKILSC
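Agonist mode: compounds and dopamine controls were applied to plated cells for 90 min at 37 degrees C after an overnight attachment at 1500 cells/well. Luminescent read-out followed 30 - 60 minutes at room temperature with DiscoveRx detection reagent.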
D1 ag: agonists of human D1 dopamine receptor; P21728; HEK293 T-REx D1 cells, calcium flux, agonist mode; activation, % at 2 µM; 360,000 compounds, 1% hits; AID 504660; in the data active = activation above about 30%
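Tetracycline-induced HEK293 TREx D1 cells, force-coupled to calcium signalling, were dye-loaded with a no-wash calcium kit. Compound was pin-added after a 10 s baseline. Fluorescence was read kinetically at 1 cycle/s for 180 s, with calcium rises flagged as agonism.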
DRD3 antagonist: D3 dopamine receptor (human) antagonism. P35462. D3R cells, DiscoveRx beta-arrestin luminescence, antagonist mode; active compounds read low. max response, negative = inhibition, %. 360,000 compounds, 2.5% hits. AID 652054; in the data active = max response below about -50%; inconclusive = no clear call, values can overlap the other calls
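Cells plated overnight at 1500 cells/well, then exposed to library compounds with dopamine controls for 90 minutes at 37 degrees C. DiscoveRx reagent added for 30–60 minutes at room temperature; luminescence read, quantitative HTS format.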
D1 PAM: enhances dopamine response at the human D1 receptor. P21728. HEK293 TREx D1 cells, calcium flux, dopamine EC20 potentiation. potentiation, % at 10 µM. 360,000 compounds, 0.036% hits. AID 504651; in the data active = potentiation above about 30%
D1 antag: blocks dopamine activation of the human D1 receptor. HEK293 TREx D1 cells, calcium flux, dopamine EC80; active compounds read low. activity change, negative = inhibition, % at 10 µM. 360,000 compounds, 3.2% hits. P21728; in the data active = activity change below about -30%
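Cells carrying a force-coupled, tetracycline-inducible human D1 receptor report calcium flux. Each well gets a 10 s baseline, compound with 180 s monitoring, then an EC80 dopamine stimulus with a second 180 s kinetic read.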
Each line names hits and unclear results; the compound was inactive in the other large screens. Shown are actives, neighbours in structure and some others; about 6.1% of the full set was active somewhere.

COc1ccccc1Oc1ccc(N2CC(C(=O)OCC(=O)c3ccccc3)CC2=O)cc1 (stereo unspecified)	D1 antag -30
O=C1c2cccc3c(N4CCCCC4)ccc(c23)C(=O)N1c1ccc(O)cc1	D1 ag 359.0
Nc1nc2ccc(Cl)cc2cc1C(=O)NCCc1ccc(O)cc1	none (no result: ERG Ets-DNA blk, D1 ag, D1 PAM, D1 antag)
CCOC(=O)C1CCN(c2c(N3CCCC(C(=O)OCC)C3)c(=O)c2=O)CC1 (stereo unspecified)	none
O=C(C1=C(O)C(=O)N(CCN2CCOCC2)C1c1cccc(Br)c1)c1cc2ccccc2o1 (stereo unspecified)	none
Cc1ccc(S(=O)(=O)N2CCC(C(=O)Nc3ccc4c(c3)OCO4)CC2)cc1	D1 antag -47.0
O=C(O)c1ccc(NC(=O)c2cccc(N3C(=O)C4C5CCC(C5)C4C3=O)c2)cc1 (stereo unspecified)	none
COc1ccc(CNC(=O)CN2C(=O)CCn3nc(-c4ccccc4)cc32)c(OC)c1	none (no result: DRD3 antagonist)
NS(=O)(=O)c1ccc(NC(=O)C(Sc2ccccc2)c2ccccc2)cc1 (stereo unspecified)	D1 antag -32.8
NC(=Nc1ccccc1)Nc1ccccc1	D1 ag 89.9
O=C(c1c[nH]c2ccccc12)C(Cl)c1ccccc1 (stereo unspecified)	D1 antag -38.9
COc1ccc(C(=O)NC2CC2)cc1OC1CCN(Cc2ccccc2F)CC1	D1 antag -53
O=C(NC(=S)NCc1ccccc1)C1CCCCC1	DRD3 antagonist -54
CCOc1cccc(C(=O)NC(=S)Nc2ccc(N3CCN(CC)CC3)cc2)c1	D1 antag -44.4
COc1ccc(C2NC(=O)c3c(sc4c3CCN(C)C4)N2)cc1O (stereo unspecified)	none (no result: DRD3 antagonist)
FC(F)(F)c1cc(CO[C@@H]2CCCN[C@@H]2c2ccccc2)cc(C(F)(F)F)c1	D1 ag 47
Oc1nc(Nc2ccc(F)cc2)sc1/C=C1\C=Nc2ccccc21	none
O=C1C2C3C=CC(C3)C2C(=O)N1c1n[nH]c(-c2cccnc2)n1 (stereo unspecified)	none
CCOC(=O)c1sc(=S)n(Cc2ccccc2)c1C	D1 antag -31
Cc1c(C(=O)N2CC(C)OC(C)C2)oc2ccccc12 (stereo unspecified)	DRD3 antagonist -72
O=C(NCc1ccccc1)C1CCCN1C(=O)Nc1ccccc1[N+](=O)[O-] (stereo unspecified)	D1 antag -30.9
O=C(C1=C(O)C(=O)N(c2nccs2)C1c1ccccc1)c1cc2ccccc2o1 (stereo unspecified)	D1 ag 107
CCOc1ccc(/C=N/NC(=O)C(O)c2ccccc2)c(O)c1 (stereo unspecified)	D1 antag -33
CCOc1cc(N2C(=O)CC3CS(=O)(=O)CC32)c(OCC)cc1NC(=O)c1ccccc1 (stereo unspecified)	DRD3 antagonist -62
CN(C1CCCCC1)S(=O)(=O)CCNC(=O)c1ccccc1	D1 antag -66.9
